Source: PubChem BioAssay (Tox21)
Records with an inconclusive call do not appear. Activity calls are given as the source filed them. Unless noted, the call rests on the fitted dose curve; in most records, active means well fitted curve in the direction sought with a large enough effect in the repeat runs; inconclusive means weak or mixed curves; inactive means no such curve, though single readings can be large; an effect the other way counts as inactive or inconclusive.

What was measured:
[1] = A CellTox Green Cytotoxicity Assay to monitor cytotoxicity in HepG2 cells - 8 hour (AID 1224890); further: nearly all actives have a fitted effect of over 45% in size; further: potency means the concentration at half of the fitted maximal effect
Method in brief: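 Cytotoxicity was tracked as dead-cell DNA fluorescence in HepG2 cells treated with test compounds at 37 C; each time-point value comes from one kinetic series spanning 0, 8, 16, 24, 32 and 40 h.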

[2] = qHTS assay to identify small molecule antagonists of the estrogen receptor alpha (ER-alpha) signaling pathway using the BG1 cell line in the presence of 0.1 nM 17-beta-estradiol - cell viability counter screen (AID 1259241); further: nearly all actives have a fitted effect of over 40% in size; further: potency means the concentration at half of the fitted maximal effect
Method in brief: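 Cytotoxicity counter-screen: live-cell protease activity measured by fluorescence (30 min reagent step) in the same wells. Cells were VM7Luc4E2 with endogenous ER-alpha and ERE-driven luciferase, treated 22 hr at 37C alongside 0.1 nM 17beta-estradiol final.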

[3] = target: Estrogen receptor (Homo sapiens) (UniProt P03372); test: qHTS assay to identify small molecule antagonists of the estrogen receptor alpha (ER-alpha) signaling pathway using the BG1 cell line in the presence of 0.1 nM 17-beta-estradiol (AID 1259244); further: nearly all actives have a fitted effect of over 50% in size; further: potency means the concentration at half of the fitted maximal effect
Method in brief: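 Luciferase signal from VM7Luc4E2 ERE-reporter cells, co-dosed with test compound and 0.1 nM final 17beta-estradiol for 22 h, read with ONE-Glo.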

[4] = qHTS assay to identify small molecule phospholipidosis (PLD) inducers (AID 1259344; active means well fitted curve in the direction sought with a large enough effect; an effect the other way counts as inactive or inconclusive)
Method in brief: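 Read-out is LipidTOX Red fluorescence (ex 595/em 615) imaged in HepG2 cells after 24 h compound exposure at 37 C, with Hoechst nuclear counterstain (ex 352/em 461) allowing per-cell normalisation.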

[5] = qHTS assay to identify small molecule HDAC inhibitors (AID 1259364); further: potency means the concentration at half of the fitted maximal effect;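 further: wild-type HCT-116 cells with endogenous class I/II HDAC activity; nearly all actives have a fitted effect of over 45% in size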; on activity change, negative = inhibition: top concentration of the series differs between compounds
Method in brief: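 HCT-116 wt cells, 1,500/well, overnight attach. Compounds (DMSO) 2 h, 37 °C. HDAC-Glo I/II, 30 min RT. Luminescence.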

[6] = qHTS assay to identify small molecule HDAC inhibitors - cell viability counter screen (AID 1259365); further: series mostly up to about 92 µM; nearly all actives have a fitted effect of over 50% in size
Method in brief: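 CellTiter-Glo luminescence (30 min, room temperature) reported viability after a 2 h compound exposure at 37 C. Cells: wild-type HCT-116, 1,500 per well, seeded the night before.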

[7] = qHTS assay to identify small molecule agonists of the sonic hedgehog signaling (Shh) pathway - cell viability counter screen (AID 1259366); further: nearly all actives have a fitted effect of over 50% in size; further: potency means the concentration at half of the fitted maximal effect
Method in brief: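 Cytotoxicity counter screen: CellTiter-Fluor reagent added after 23 h compound exposure, then 1 h at 37C and fluorescence read. Cells were 3T3 Gli1-Luc, seeded 2,000 per well and dosed 4 h post-plating.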

[8] = qHTS assay to identify small molecule antagonists of the sonic hedgehog signaling (Shh) pathway - cell viability counter screen (AID 1259367); further: nearly all actives have a fitted effect of over 55% in size; further: potency means the concentration at half of the fitted maximal effect
Method in brief: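 Fluorescence read-out (CellTiter-Fluor, 1 hr at 37C) taken after 23 hr compound treatment of 3T3 Gli1-Luc cells stimulated with conditioned medium. Cells were seeded at 2,000 per well and pre-incubated 4 hr.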

[9] = qHTS assay to identify small molecule agonists of the sonic hedgehog signaling (Shh) pathway (AID 1259368; calls by dose curve;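 further: NIH/3T3-derived 3T3Gli1-Luc cells carrying a stable Gli1-driven firefly luciferase reporter; series mostly up to about 92 µM; nearly all actives have a fitted effect of over 15% in size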)
Method in brief: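 Following a 24 hr incubation with DMSO-dissolved compounds at 37 C, 5% CO2, Gli1-Luc NIH/3T3-derived cells received luciferase reagent for 30 min at room temperature prior to luminescence measurement.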

[10] = qHTS assay to identify small molecule antagonists of the sonic hedgehog signaling (Shh) pathway (AID 1259369; calls by dose curve; further: nearly all actives have a fitted effect of over 45% in size; further: potency means the concentration at half of the fitted maximal effect)
Method in brief: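 Read-out is luminescence from a firefly luciferase gene controlled by the Gli1 response element, in 3T3Gli1-Luc cells pre-incubated 4hr then exposed to compounds and conditioned medium for 24hr.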

[11] = target: Estrogen receptor beta (Homo sapiens) (UniProt Q92731); test: qHTS assay to identify small molecule agonists of the estrogen receptor beta (ER-beta) signaling pathway (AID 1259377; active means well fitted activation curve with a large enough effect in the signal ratio in the repeat runs, not every such curve was filed as active; the % refers to the signal ratio)
Method in brief: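 Ratiometric beta-lactamase FRET read-out came after 2 h substrate loading at room temperature. It followed 16 h compound treatment at 37C of GripTite HEK293T cells carrying a UAS-bla reporter, plated in 2% charcoal-stripped FBS medium.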

[12] = qHTS assay to identify small molecule agonists of the androgen receptor (AR) signaling pathway in the presence of an antagonist - cell viability counter screen (AID 1259379); further: nearly all actives have a fitted effect of over 25% in size; further: potency means the concentration at half of the fitted maximal effect;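 on activity change, negative = cytotoxicity: MDA-kb2 human breast cancer cells carrying an MMTV luciferase reporter; series mostly up to about 92 µM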
Method in brief: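 Each compound was tested at 15 concentrations on MDA-kb2 cells in the presence of 3.0uM nilutamide. Viability was measured by CellTiter-Fluor fluorescence after a 16 hr incubation at 37C in a CO2-free atmosphere.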

[13] = qHTS assay to identify small molecule agonists of the estrogen receptor beta (ER-beta) signaling pathway - cell viability counter screen (AID 1259380); further: nearly all actives have a fitted effect of over 30% in size; further: potency means the concentration at half of the fitted maximal effect
Method in brief: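 Compounds dissolved in DMSO were pin-transferred onto ER-beta-UAS-bla HEK293T cells that had settled 6 hr, and exposure ran 16 hr at 37C. Following the reporter read, CellTiter-Glo luminescence after 30 min at room temperature indicated cytotoxicity.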

[14] = target: Estrogen receptor (Homo sapiens) (UniProt P03372); test: qHTS assay to identify small molecule agonists of the estrogen receptor alpha (ER-alpha) signaling pathway in the presence of an antagonist (AID 1259383; calls by dose curve; further: top concentration of the series differs between compounds; nearly all actives have a fitted effect of over 15% in size)
Method in brief: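 Luminescent ERE-luciferase reporter, VM7Luc4E2 cells (endogenous ER-alpha); 10.0nM ICI-182,780 final; 15-point compound titration; 22hr at 37C; ONE-Glo, 30min RT.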

[15] = qHTS assay to identify small molecule agonists or antagonists of the thyroid stimulating hormone receptor (TSHR) signaling pathway - wild type cell line counter screen (AID 1259384; calls by dose curve)
Method in brief: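 Wild-type Hek293 cells, 800/well, 18 h at 37C, then compound with Ro20-1724 for 30 min RT. cAMP by HTRF (cAMP-d2/anti-cAMP cryptate), 1 h RT, fluorescence read. 15 concentrations, triplicates.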

[16] = qHTS assay to identify small molecule antagonists of the estrogen receptor beta (ER-beta) signaling pathway - cell viability counter screen (AID 1259382); further: series mostly up to about 92 µM; nearly all actives have a fitted effect of over 55% in size
Method in brief: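 CellTiter-Glo ATP luminescence measured after the LiveBLAzer read in the same wells; ER-beta-UAS-bla HEK293T cells, 16 hr compound treatment with 1nM 17-beta-estradiol agonist at 37C, 5% CO2.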

[17] = target: Androgen receptor (Homo sapiens) (UniProt P10275); test: qHTS assay to identify small molecule antagonists of the androgen receptor (AR) signaling pathway using the MDA cell line in the presence of 0.5 nM R1881 (AID 1259243); further: nearly all actives have a fitted effect of over 50% in size
Method in brief: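 Luminescence from an AR/GR-responsive MMTV-luciferase construct in MDA-kb2 breast carcinoma cells, read 30 min after ONE-Glo, following 16 hr co-treatment with compounds and 0.5 nM R1881.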

[18] = target: Estrogen receptor beta (Homo sapiens) (UniProt Q92731); test: qHTS assay to identify small molecule antagonists of the estrogen receptor beta (ER-beta) signaling pathway (AID 1259378; active means well fitted inhibition curve with a large enough effect in the signal ratio in the repeat runs, not every such curve was filed as active; the % refers to the signal ratio)
Method in brief: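 ER-beta-UAS-bla HEK293T cells in 2% charcoal-stripped FBS medium treated with compound plus 1nM final 17-beta-estradiol for 16 hr at 37C. Beta-lactamase reporter read by FRET substrate fluorescence after 2 hours at room temperature.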

[19] = target: Androgen receptor (Homo sapiens) (UniProt P10275); test: qHTS assay to identify small molecule agonists of the androgen receptor (AR) signaling pathway in the presence of an antagonist (AID 1259381; calls by dose curve; further: nearly all actives have a fitted effect of over 15% in size)
Method in brief: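 Plated MDA-kb2 cells (3,000/well) were pre-incubated 5hr, given nilutamide (3.0uM final) or buffer, then dosed with compounds in DMSO at 15 concentrations. Luciferase activity was quantified by luminescence after 16hr at 37C.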
On the % scale 0 is the no-effect control and ±100 the full control effect.

Chain of Estrogen receptor (Homo sapiens) (P03372 whole entry, looked up): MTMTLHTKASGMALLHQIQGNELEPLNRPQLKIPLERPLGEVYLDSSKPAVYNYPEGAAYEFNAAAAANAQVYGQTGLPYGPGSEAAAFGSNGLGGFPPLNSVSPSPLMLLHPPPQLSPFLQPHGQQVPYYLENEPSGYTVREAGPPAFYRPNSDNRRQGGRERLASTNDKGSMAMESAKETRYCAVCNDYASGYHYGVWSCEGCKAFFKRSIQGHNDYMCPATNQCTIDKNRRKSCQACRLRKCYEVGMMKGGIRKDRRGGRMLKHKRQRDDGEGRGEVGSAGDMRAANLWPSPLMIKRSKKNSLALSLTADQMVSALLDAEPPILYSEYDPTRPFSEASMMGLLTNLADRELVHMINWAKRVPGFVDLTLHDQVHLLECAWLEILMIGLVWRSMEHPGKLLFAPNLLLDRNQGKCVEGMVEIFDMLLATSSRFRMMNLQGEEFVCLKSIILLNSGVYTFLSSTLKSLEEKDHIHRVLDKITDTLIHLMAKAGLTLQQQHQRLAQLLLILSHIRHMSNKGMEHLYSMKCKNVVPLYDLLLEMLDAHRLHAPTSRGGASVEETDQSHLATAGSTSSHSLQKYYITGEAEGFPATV
Chain of Estrogen receptor beta (Homo sapiens) (Q92731 whole entry, looked up): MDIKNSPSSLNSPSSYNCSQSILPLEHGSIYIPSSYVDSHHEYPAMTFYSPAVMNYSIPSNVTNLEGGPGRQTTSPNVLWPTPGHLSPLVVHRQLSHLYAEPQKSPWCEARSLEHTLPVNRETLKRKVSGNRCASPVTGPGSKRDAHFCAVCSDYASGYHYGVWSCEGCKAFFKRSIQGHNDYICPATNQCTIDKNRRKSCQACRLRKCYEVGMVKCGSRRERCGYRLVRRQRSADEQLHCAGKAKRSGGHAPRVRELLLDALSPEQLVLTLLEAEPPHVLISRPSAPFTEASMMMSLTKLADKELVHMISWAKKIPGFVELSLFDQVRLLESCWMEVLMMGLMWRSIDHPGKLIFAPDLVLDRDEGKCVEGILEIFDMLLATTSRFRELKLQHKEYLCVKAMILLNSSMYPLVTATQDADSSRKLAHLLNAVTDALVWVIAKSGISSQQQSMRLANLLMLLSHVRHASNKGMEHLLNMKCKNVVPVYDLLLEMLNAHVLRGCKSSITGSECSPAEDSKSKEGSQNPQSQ
Chain of Androgen receptor (Homo sapiens) (P10275 whole entry, looked up): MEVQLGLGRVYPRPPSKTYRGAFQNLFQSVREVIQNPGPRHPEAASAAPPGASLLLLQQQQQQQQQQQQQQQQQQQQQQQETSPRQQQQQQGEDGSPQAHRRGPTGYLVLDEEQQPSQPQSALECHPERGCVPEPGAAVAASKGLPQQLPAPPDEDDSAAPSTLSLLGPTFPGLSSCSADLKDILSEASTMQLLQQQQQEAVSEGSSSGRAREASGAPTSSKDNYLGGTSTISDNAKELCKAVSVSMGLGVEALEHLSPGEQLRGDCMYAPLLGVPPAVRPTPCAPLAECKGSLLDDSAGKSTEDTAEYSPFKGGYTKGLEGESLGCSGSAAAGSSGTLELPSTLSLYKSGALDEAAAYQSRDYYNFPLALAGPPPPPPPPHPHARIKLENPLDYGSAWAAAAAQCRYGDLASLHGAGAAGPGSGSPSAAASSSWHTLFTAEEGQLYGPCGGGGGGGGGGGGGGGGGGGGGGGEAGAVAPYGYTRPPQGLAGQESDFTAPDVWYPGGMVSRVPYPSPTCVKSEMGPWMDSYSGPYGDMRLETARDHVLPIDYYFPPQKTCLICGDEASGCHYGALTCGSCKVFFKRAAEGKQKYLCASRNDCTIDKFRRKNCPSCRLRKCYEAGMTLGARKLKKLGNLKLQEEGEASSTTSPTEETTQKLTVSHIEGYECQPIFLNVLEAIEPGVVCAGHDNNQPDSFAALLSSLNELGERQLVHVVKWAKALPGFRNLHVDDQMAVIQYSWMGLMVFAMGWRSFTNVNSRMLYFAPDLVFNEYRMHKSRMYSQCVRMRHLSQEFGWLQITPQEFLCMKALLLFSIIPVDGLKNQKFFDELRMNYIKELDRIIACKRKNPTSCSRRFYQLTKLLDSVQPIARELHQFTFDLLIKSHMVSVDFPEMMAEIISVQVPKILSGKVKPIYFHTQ

OC[C@H]1O[C@@H](n2cnc3c(=S)nc[nH]c32)[C@H](O)[C@@H]1O
inactive: Potency [1] | Potency [2] | Potency [3] | Potency [4] | Potency [5] | Potency [6] | Potency [7] | Potency [8] | Potency [9] | Potency [10] | Potency [11] | Potency [12] | Potency [14] | outcome [15]
active: Potency [13] 2.11 µM

Oc1cc2c(cc1O)[C@H]1c3ccc(O)c(O)c3OC[C@@]1(O)C2
inactive: Potency [1] | Potency [6] | Potency [9] | Potency [11] | Potency [13] | Potency [16] | Potency [14]
active: Potency [2] 27.6 µM | Potency [5] 55.1 µM | Potency [7] 27.6 µM | Potency [8] 27.6 µM | Potency [10] 17.4 µM | Potency [12] 61.9 µM

CCOC(C)=O
inactive: Potency [1] | Potency [2] | Potency [3] | Potency [4] | Potency [5] | Potency [7] | Potency [8] | Potency [10] | Potency [12] | Potency [13] | Potency [16] | Potency [14] | outcome [15]

C/C=C/C=C/C=O
inactive: Potency [1] | Potency [2] | Potency [17] | Potency [5] | Potency [6] | Potency [7] | Potency [8] | Potency [9] | Potency [11] | Potency [18] | Potency [12] | Potency [13] | Potency [19] | Potency [16] | Potency [14]

c1ccc(C[n+]2cccc3ccccc32)cc1
inactive: Potency [1] | Potency [2] | Potency [5] | Potency [6] | Potency [7] | Potency [9] | Potency [11] | Potency [13] | Potency [16] | Potency [14] | outcome [15]
active: Potency [3] 27.3 µM | Potency [12] 48.6 µM

CCCCN(CCN(CCCC)C(=O)N1CCOCC1)C(=O)N1CCOCC1
active: Potency [8] 26.6 µM | Potency [10] 13.3 µM
inactive: Potency [1] | Potency [2] | Potency [17] | Potency [3] | Potency [5] | Potency [7] | Potency [9] | Potency [11] | Potency [12] | Potency [13] | Potency [16] | Potency [14] | outcome [15]

O=[N+]([O-])c1ccc(Nc2ccc(Nc3ccccc3)c(S(=O)(=O)O)c2)c([N+](=O)[O-])c1
inactive: Potency [1] | Potency [5] | Potency [6] | Potency [9] | Potency [10] | Potency [13] | Potency [16] | outcome [15]

CCCCCCCCN
inactive: Potency [1] | Potency [2] | Potency [5] | Potency [6] | Potency [7] | Potency [8] | Potency [10] | Potency [11] | Potency [12] | Potency [13] | Potency [16] | outcome [15]

CN1CCCC(n2nc(Cc3ccc(Cl)cc3)c3ccccc3c2=O)CC1 (stereo not given)
inactive: Potency [5] | Potency [6] | Potency [9] | Potency [14] | outcome [15]
active: Potency [7] 10.6 µM | Potency [8] 10.6 µM | Potency [10] 2.66 µM | Potency [13] 26.6 µM

CCCCCCCC/C=C\CCCCCCCCO
inactive: Potency [1] | Potency [2] | Potency [5] | Potency [6] | Potency [7] | Potency [8] | Potency [9] | Potency [11] | Potency [18] | Potency [12] | Potency [13] | Potency [16]

Cc1cc(=O)c2c(O)c3c(O)cc(=O)c4c3c3c(cc(O)c1c23)C(C)(C)C=4O
active: Potency [1] 4.65 µM | Potency [12] 1.46 µM
inactive: Potency [4] | activity change, negative = inhibition [5] 3.66% [at 19 µM] | activity change, negative = cytotoxicity [6] 2.88% [at 19 µM] | viability change, negative = cytotoxic [7] 17.6% [at 19 µM] | viability change, negative = cytotoxic [8] -14.6% [at 19 µM] | activity change [9] -5.72% [at 18.9 µM, hits give high values] | activation [11] -11.3% [at 19 µM] | cAMP activity change [15] 14.8% [at 18.9 µM]
